Source: PubChem
Cruzain inh noDet: cruzain (T. cruzi) inhibition without detergent. purified cruzain, Z-FR-AMC fluorescence, no detergent. 200,000 compounds, 2.3% hits. Potency, µM, most hits filed as inhibitors; further: nearly all actives have a fitted effect of over 40% in size
Target sequence (P25779 123-467 limits assumed): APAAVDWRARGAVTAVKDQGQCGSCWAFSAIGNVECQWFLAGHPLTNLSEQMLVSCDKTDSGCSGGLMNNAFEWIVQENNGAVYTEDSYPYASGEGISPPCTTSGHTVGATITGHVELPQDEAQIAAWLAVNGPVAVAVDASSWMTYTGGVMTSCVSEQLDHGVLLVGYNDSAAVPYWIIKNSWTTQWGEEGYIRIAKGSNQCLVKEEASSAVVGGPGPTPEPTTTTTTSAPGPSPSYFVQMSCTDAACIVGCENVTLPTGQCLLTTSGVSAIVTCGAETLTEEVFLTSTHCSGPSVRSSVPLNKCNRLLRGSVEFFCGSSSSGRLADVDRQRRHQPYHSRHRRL
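Detergent-free condition (0.00005% Triton X-100) in acetate buffer pH 5.5 with DTT. 1.5 nM enzyme and compound were pre-mixed 15 min, then 2 uM Z-FR-AMC substrate added; reaction progress from fluorescence change between first and third reads (60 s).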
Cruzain Triton: blocks cruzain activity in presence of Triton detergent; P25779; purified cruzain, Z-FR-AMC fluorescence, 0.01% Triton; Potency, µM, actives largely listed as inhibitors; 200,000 compounds, 0.43% hits; further: nearly all actives have a fitted effect of over 40% in size
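Cruzain (1.5 nM) preincubated 15 min at RT with compound in 100 mM sodium acetate pH 5.5, 5 mM DTT, 0.01% Triton X-100. Reaction started with 2 uM Z-FR-AMC; AMC fluorescence (ex 360/em 450 nm) change over 60 s gave rate.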
Hits are given with their value; - = inactive; ? = inconclusive. Sampled rows, rich in hits. Any-hit rate of the full collection: about 2.6%. The call rests on the fitted dose curve; in most records, active means well fitted curve in the direction sought with a large enough effect; inconclusive means small, poorly fitted or top-dose-only effect, or another doubt; inactive means no such curve, though single readings can be large; an effect the other way counts as inactive or inconclusive.

SMILES	Cruzain inh noDet	Cruzain Triton
O=C(COc1cc(O)c2c(=O)cc(-c3ccccc3)oc2c1)c1ccc(F)cc1	12.6µM	-
COc1ccc(NC(=O)c2ccccc2NC(=O)CSc2ccccc2)cc1	-	-
O=C(NC(=S)Nc1ccccc1O)c1ccc(-c2ccc(Cl)cc2)o1	16µM	-
COc1ccc(-c2nsc(NC(=O)c3cccc(OC)c3)n2)cc1	-	-
Cc1ccc(C(=O)c2cnc3ccccc3c2-c2ccccc2)cc1	-	-
O=C(CSc1nc2ccc(Cl)cc2[nH]1)NC1CCCc2ccccc21 (stereo not drawn)	-	-
CC(=O)c1cccc(NC(=O)c2ccc3c(c2)N(Cc2ccc(C)cc2)CCS3)c1	13µM	-
O=C(NNC(=O)c1cc2cc3ccccc3nc2s1)c1cccc(Cl)c1	25µM	?
COc1ccc(-c2nn(-c3ccccc3)cc2/C=N/NS(=O)(=O)c2ccccc2)cc1	?	-
CCCn1c(-c2ccc(F)cc2)nc2c(NCCCCN(CC)CC)nc(C)nc21	-	-
O=C(/C=C/c1cn(CC(O)CN2CCCCCC2)c2ccccc12)c1ccc(Br)cc1 (stereo not drawn)	?	-
COc1cccc(/C=C/C(=O)OCC(=O)c2cc(C)n(CC3CCCO3)c2C)c1OC (stereo not drawn)	-	-
COc1ccc(-c2c(C)cc3oc(=O)cc(-c4ccccc4)c3c2C)cc1	31.6µM	-
Cc1c(Cl)cccc1Nc1sc(C(=O)c2ccccc2)c(N)c1S(=O)(=O)c1ccccc1	?	-
CCCCCCCCCCCCCCC1CO1 (stereo not drawn)	-	-
Cc1cc(C)cc(OCc2ccc(C(=O)O)o2)c1	-	-
CCc1cc2cc3c(cc2nc1SCC(=O)Nc1nccs1)OCO3	20µM	-
O=C(COC(=O)CNC(=O)c1ccccc1)Nc1cccc(Br)c1	-	?
COc1ccc(OC)c(S(=O)(=O)NCc2ccccc2)c1	-	-
CCOC(=O)C1=C(CP(=O)(c2ccccc2)c2ccccc2)NC(=O)NC1c1ccc(OC)cc1 (stereo not drawn)	-	-
COC(=O)Cc1c(C)c2ccc(OCC(C)=O)c(C)c2oc1=O	-	-
CCC(Sc1nc(-c2ccccc2F)nc2c1Cc1c(CO)cnc(C)c1O2)C(=O)Nc1cc(C)ccc1C (stereo not drawn)	-	-
COc1ccccc1NC(=O)Cn1nnc(C(=O)NCc2cccs2)c1N	-	-
Cn1c(=O)c2c(nc(-c3ccccc3)n2C)n(Cc2ccccc2)c1=O	-	-
COc1ccc(N2C(=O)CS(=O)(=O)C23C(=O)N(Cc2ccc(F)cc2)c2ccc(C)cc23)cc1 (stereo not drawn)	3.2µM	-
SMILES	Cruzain inh noDet	Cruzain Triton
COc1ccc(OC)c(NC(=O)c2cccc(S(=O)(=O)N(Cc3ccccc3)c3ccccc3OC)c2)c1	?	-
Cc1cccc(NC(=O)CSc2nc(C)c(CC(=O)c3ccc(Br)cc3)c(C)c2C#N)c1C	13µM	-
CCC/C=C(\CCC)C(NP(=O)(c1ccccc1)c1ccccc1)c1ccc(C(F)(F)F)cc1 (stereo not drawn)	-	-
COc1ccc(NC(=O)CSc2nnc(NC(=O)NC3CCCCC3)s2)cc1OC	?	-
CCOc1ccc(NC(=O)Cc2coc3ccc(C)cc23)cc1	-	-
CCOc1cc(C(=O)N2CCc3c([nH]c4ccccc34)C2c2ccccc2)cc(OCC)c1OCC (stereo not drawn)	?	-
CC(C)CCNC(=O)CCCOc1ccccc1	-	-
Cc1ccc(O)c(NC(=O)c2cc3nc4c(c(C(F)(F)F)n3n2)CCc2ccccc2-4)c1	10µM	-
Cc1cccc(NC(=O)c2nc[nH]c2C(=O)Nc2ccccc2[N+](=O)[O-])c1	10µM	-
O=C(CCc1nc2cccnc2n1-c1ccccc1)Nc1ccc(Cl)c(Cl)c1	-	-
COc1cc(NC(=O)CN2C(=O)NC(C)(c3ccccc3)C2=O)c(C)cc1[N+](=O)[O-] (stereo not drawn)	-	-
Cc1cc(C)cc(NC(=O)Cc2csc(COc3cccc(C)c3)n2)c1	-	-
CCC(C)Sc1nc2c(cnn2-c2ccccc2)c(=O)[nH]1 (stereo not drawn)	-	-
CN1c2ccccc2C(C)(C)C12C=Cc1cc(O)ccc1O2 (stereo not drawn)	-	-
Cc1ccc(N2C(=O)C3C(C2=O)C(C(=O)c2ccc(Cl)cc2)N2CCCC32)cc1 (stereo not drawn)	-	-
N#Cc1ccc(N/N=C/c2cn(-c3ccccc3)nc2-c2ccccc2)c([N+](=O)[O-])c1	5.01µM	-
Cc1csc(NC(=O)CCn2c(=O)oc3ccccc32)n1	-	-
COCCCNC(=O)CCCn1c(=O)c2cccn2c2ccccc21	-	-
O=C(CCN1CCc2ccccc21)c1ccc2c(c1)OCCO2	7.9µM	-
Cc1ccc(NC(=O)Cn2cnc3sc(C(=O)NCCN(C)C)c(C)c3c2=O)cc1Cl	-	-
COc1cccc(/C=C2/SC(=O)N(CC(=O)N3CCc4ccccc4C3)C2=O)c1OCC(=O)O	?	-
ICCc1ccccc1	?	-
O=[N+]([O-])c1ccc(Nc2nc(N/N=C\c3ccc4c(c3)OCO4)nc(N3CCCCC3)n2)cc1	7.9µM	-
NCC(O)C1CCCCCCC1 (stereo not drawn)	-	-
CN1/C(=C\C=Nc2ccccc2)C(C)(C)c2ccccc21	-	-
SMILES	Cruzain inh noDet	Cruzain Triton
NC(=O)CN1C(=O)C2(SCC(=O)N2c2cccc(F)c2)c2ccccc21 (stereo not drawn)	-	-
O=S(=O)(Nc1ncnc2sc3c(c12)CCC3)c1ccc2ccccc2c1	32µM	-
Cc1ccc(N(CC(=O)N/N=C/c2cc(C)n(-c3ccccc3)c2C)S(C)(=O)=O)c(C)c1	-	-
CCc1ccccc1NC(=O)c1nnn(CC(=O)Nc2c(C)cc(C)cc2C)c1N	32µM	-
Cc1cccn2c(=O)c3cc(C(=O)NCC4CCCO4)c(=N)n(CCN4CCOCC4)c3nc12 (stereo not drawn)	-	-
CCN(CC)C(=O)CSc1nc2cc3c(cc2c(=O)n1CCCCCC(=O)NCCc1ccc(OC)c(OC)c1)OCO3	-	-
COC(=O)c1c(NC(=O)/C=C/C(=O)O)sc(Cc2ccccc2)c1C	-	-
CSc1ccc(CNc2ncc(-c3ccccc3)n2C)cc1	-	-
CCOC(=O)c1ccc(N2CCN(c3cc(C)ccc3C)CC2)c(NC(=O)Nc2ccccc2)c1	7.9µM	-
NC(N)=N/N=C/c1ccccc1	-	-
N[C@@H](Cc1ccccc1)c1nnc(SCc2ccccc2Cl)o1	-	-
COc1ccccc1-c1nc(Nc2ccncc2)c2ccccc2n1	-	-
CCN(CC)C(=O)Cn1c(=O)cc(C)c2c(C)nn(-c3ccc(C)cc3)c21	-	-
COc1ccccc1/C=N/n1c(N)c(S(=O)(=O)c2cccs2)c2nc3ccccc3nc21	7.9µM	-
